This note sets out measurements from PubChem BioAssay AID1028 (SRMLSC, 2008).

The experiment has as its target diphosphomevalonate decarboxylase (Streptococcus pneumoniae D39) (UniProt Q9FD53). Briefly: diphosphomevalonate decarboxylase inhibitor confirmation – biochemical, cuvette format, coupled NADH fluorescence (AID 1028). The note with it: purified DPM-DC, rate, at 50 µM, active compounds read high.

Entries with a potency or affinity are not part of this list. A number with no mark means an inactive call.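 Rule for the calls: active = enzyme inhibitor confirmed by dose series, half-maximal inhibitory concentration at most 40 µM; inactive = the rest.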

On to `Cc1ccc(-c2nc3ccccc3o2)cc1`, for which the inhibition is 7.2%. With `COc1ccc2oc(-c3cccc([N+](=O)[O-])c3)nc2c1` the figure was 7.59%. Regarding `COc1ccc(OC)c(-c2nc3cc(OC)ccc3o2)c1`, the inhibition was 2.12%.

With `Cc1ccc(-c2nc3cc(N)ccc3o2)cc1F`, the inhibition was 16%. For the compound `O=C(c1ccccc1-n1sc2ccccc2c1=O)N1CCCCC1`, the inhibition is 16.1%. As for `Cc1ccc(-c2nc3ccccc3o2)cc1F`, the figure is 9.15%. As for `Cc1ccc(C)c(-c2nc3ccc(N)cc3o2)c1`, the inhibition is 13%. With `Cc1ccccc1-c1nc2cc(N)ccc2o1` the figure was 6.79%. For the compound `CN(C)C(=O)c1ccccc1-n1sc2ccccc2c1=O`, the inhibition was 16.7%.

Regarding `COc1ccc2oc(-c3ccc(N)cc3)nc2c1`, the inhibition is 7.74%. Regarding `COc1ccc2oc(-c3ccncc3)nc2c1`, the inhibition is -0.2%. In the case of `Cc1ccc(C)c(-c2nc3ccccc3o2)c1`, the inhibition is -0.27%. In the case of `COc1ccc(-c2nc3ccccc3o2)cc1`, the inhibition is 6.86%. As for `COc1ccc2oc(-c3cc(C)ccc3C)nc2c1`, the figure is 2.66%. With `Cc1ccccc1-c1nc2ccccc2o1` the figure was 1.75%. As for `Cc1ccc(C)c(-c2nc3cc(N)ccc3o2)c1`, the figure is 0.87%. Regarding `COc1ccc2oc(-c3cccc(N)c3)nc2c1`, the inhibition is -0.79%. With `COc1ccc2nc(-c3cc(OC)c(OC)c(OC)c3)oc2c1` the figure was 3.99%; with `COc1ccc2oc(-c3ccc(F)cc3)nc2c1`, 1.68%. As for `O=C(NC1CC1)c1ccccc1-n1sc2ccccc2c1=O`, the figure is 8%.

What is called inhibition is the relative decrease from the control value, in per cent.
